Values joined by “and” are separate entries in the source; they are usually repeats but may differ in a detail not shown here. Equal entries are not always repeated. Records with an inconclusive call do not appear. Where a call stands in place of a potency, no number is given. More than one record can exist for a structure, and the calls need not agree. Active and inactive are the calls of the source. Unless noted, calls come from the whole dose curve; as a rule, active = well fitted curve in the direction sought with a large enough effect; inconclusive = small, poorly fitted or top-dose-only effect, or another doubt; inactive = no such curve, though single readings can be large; an effect the other way counts as inactive or inconclusive.
Tests used:
[1] = A High-Content qHTS Against Drug Library for the Identification of Small Molecules that Inhibit DYT1 Early Onset Primary Dystonia-Associated Cell Pathology (AID 1645839; calls by dose curve)
Summary of the method: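 In this high-content image screen, delE TorsinA mislocalization in inducible Flp-In 293 cells is scored as %pathology, with cell count serving as the counterscreen. Compound exposure lasts 48 h under tetracycline induction in reduced-serum medium.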

[2] = biological target: Cytochrome P450 2D6 (Homo sapiens) (UniProt P10635); test: Cytochrome P450 family 2 subfamily D member 6 (CYP2D6) small molecule antagonists: luciferase biochemical (cell-free) qHTS assay (AID 1645840; active = well fitted curve in the direction sought with a large enough effect in the repeat runs; an effect the other way counts as inactive or inconclusive; note: nearly all actives have a fitted effect of over 55% in size; note: potency is the fitted concentration of half-maximal effect)
Sequence of Cytochrome P450 2D6 (Homo sapiens) (P10635 whole entry, looked up): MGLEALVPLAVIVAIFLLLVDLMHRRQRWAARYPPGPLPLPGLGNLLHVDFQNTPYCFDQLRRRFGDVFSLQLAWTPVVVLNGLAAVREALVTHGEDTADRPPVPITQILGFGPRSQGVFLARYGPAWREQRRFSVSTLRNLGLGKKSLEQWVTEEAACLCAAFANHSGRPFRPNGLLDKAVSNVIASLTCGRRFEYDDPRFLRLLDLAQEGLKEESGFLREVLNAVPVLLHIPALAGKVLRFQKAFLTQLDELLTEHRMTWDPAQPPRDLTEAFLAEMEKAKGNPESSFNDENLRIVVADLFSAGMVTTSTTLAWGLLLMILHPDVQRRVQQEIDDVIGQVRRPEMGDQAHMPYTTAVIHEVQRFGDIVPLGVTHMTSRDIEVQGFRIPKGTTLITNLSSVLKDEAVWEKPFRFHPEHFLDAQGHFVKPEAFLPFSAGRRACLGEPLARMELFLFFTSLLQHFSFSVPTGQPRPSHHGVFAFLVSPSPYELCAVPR
Summary of the method: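 P450-Glo luminescent screen: recombinant CYP2D6 enzyme–proluciferin substrate mix preincubated with compound 10 min at room temperature, then NADPH regeneration added for 1 h at room temperature. Detection reagent added for 20 min; luciferin light read as relative luminescence units.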

[3] = biological target: Cytochrome P450 2C9 (Homo sapiens) (UniProt P11712); test: Cytochrome P450 family 2 subfamily C member 9 (CYP2C9) small molecule antagonists: luciferase biochemical (cell-free) qHTS assay (AID 1645842; active = well fitted curve in the direction sought with a large enough effect in the repeat runs; an effect the other way counts as inactive or inconclusive; note: nearly all actives have a fitted effect of over 55% in size; note: potency is the fitted concentration of half-maximal effect)
Sequence of Cytochrome P450 2C9 (Homo sapiens) (P11712 whole entry, looked up): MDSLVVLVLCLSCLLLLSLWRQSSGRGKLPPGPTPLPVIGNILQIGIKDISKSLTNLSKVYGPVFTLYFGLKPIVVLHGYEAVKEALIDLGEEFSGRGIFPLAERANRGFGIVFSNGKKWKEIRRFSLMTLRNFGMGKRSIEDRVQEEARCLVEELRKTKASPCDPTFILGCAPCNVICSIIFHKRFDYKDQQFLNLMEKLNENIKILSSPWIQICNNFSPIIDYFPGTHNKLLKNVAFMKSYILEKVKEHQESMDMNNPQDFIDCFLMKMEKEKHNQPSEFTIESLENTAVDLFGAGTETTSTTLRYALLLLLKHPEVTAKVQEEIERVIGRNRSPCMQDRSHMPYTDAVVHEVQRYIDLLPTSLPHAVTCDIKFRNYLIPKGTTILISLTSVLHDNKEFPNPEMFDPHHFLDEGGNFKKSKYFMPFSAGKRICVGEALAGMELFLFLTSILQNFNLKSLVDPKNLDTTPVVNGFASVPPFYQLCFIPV
Summary of the method: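 Luminescence, after 20 min with luciferin detection reagent, reflected CYP2C9 turnover during a 1 h NADPH-driven reaction at 37C. Enzyme-substrate mix contained 0.4% bovine serum albumin and was preincubated with compound 10 min at room temperature.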

[4] = Primary qHTS for small molecule stabilizers of the endoplasmic reticulum resident proteome: Secreted ER Calcium Modulated Protein (SERCaMP) assay (AID 1508630)
Summary of the method: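 GLuc-SERCaMP-expressing SH-SY5Y cells, pretreated 16 h with compound, are challenged with thapsigargin to empty ER calcium stores; after 4 h, coelenterazine is added directly to the medium and luminescence is imaged.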

[5] = Cytotoxicity counterscreen for inhibitors of SARS-CoV-2 cell entry (AID 1645845; calls by dose curve; note: nearly all actives have a fitted effect of over 50% in size; note: potency is the fitted concentration of half-maximal effect)
Summary of the method: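 48 h compound treatment (after 1 h preincubation), HEK293-ACE2 cells, 37 C/5% CO2; ATP luminescence endpoint; normalized to cell wells and media blanks.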

[6] = Primary qHTS to identify inhibitors of SARS-CoV-2 cell entry (AID 1645846; calls by dose curve; note: nearly all actives have a fitted effect of over 45% in size; note: potency is the fitted concentration of half-maximal effect); details: activity change, negative = inhibition: at 57.1 µM (top of the series) unless noted
Summary of the method: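 Data are normalized to wells receiving SARS-CoV-2-S pseudoparticles and those given bald particles. Entry signal was luciferase luminescence in stable hACE2 Expi293F cells, 48 hr post-infection, after 1 hr compound pretreatment.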

Papain (Carica papaya) = Papain (Carica papaya) (UniProt P00784); test: Primary qHTS assay for inhibitors of the protease papain (AID 1645873);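 note: papain turnover of Z-FR-AMC read as the AMC fluorescence gain over 10 min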; note: potency is the fitted concentration of half-maximal effect
Sequence of Papain (Carica papaya) (P00784 whole entry, looked up, the tested form may be a part): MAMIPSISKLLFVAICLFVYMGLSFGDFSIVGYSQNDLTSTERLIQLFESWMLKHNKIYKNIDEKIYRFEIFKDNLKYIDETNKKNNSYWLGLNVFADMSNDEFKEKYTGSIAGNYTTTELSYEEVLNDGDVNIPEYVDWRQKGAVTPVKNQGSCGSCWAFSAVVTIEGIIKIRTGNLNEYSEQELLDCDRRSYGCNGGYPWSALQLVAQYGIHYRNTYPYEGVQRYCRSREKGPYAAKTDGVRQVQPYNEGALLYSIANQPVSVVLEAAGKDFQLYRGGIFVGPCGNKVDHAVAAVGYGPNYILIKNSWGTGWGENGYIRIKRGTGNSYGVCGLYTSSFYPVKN

[7] = Primary qHTS for inhibitors of nuclear receptor binding SET domain protein 2 (NSD2) in an isogenic RCH-ACV NSD2 p.E1099K mutant (9B) (AID 1645876); note: nearly all actives have a fitted effect of over 70% in size; note: potency is the fitted concentration of half-maximal effect
[8] = Primary qHTS for inhibitors of nuclear receptor binding SET domain protein 2 (NSD2) in an RCH-ACV wild type WT cells (2C) (AID 1645877); note: nearly all actives have a fitted effect of over 70% in size; note: potency is the fitted concentration of half-maximal effect
[9] = biological target: Cytochrome P450 3A4 (Homo sapiens) (UniProt P08684); test: Cytochrome P450 family 3 subfamily A member 4 (CYP3A4) small molecule antagonists: luciferase qHTS assay (AID 1645841; active = well fitted curve in the direction sought with a large enough effect in the repeat runs; an effect the other way counts as inactive or inconclusive; note: nearly all actives have a fitted effect of over 45% in size)
Sequence of Cytochrome P450 3A4 (Homo sapiens) (P08684 whole entry, looked up): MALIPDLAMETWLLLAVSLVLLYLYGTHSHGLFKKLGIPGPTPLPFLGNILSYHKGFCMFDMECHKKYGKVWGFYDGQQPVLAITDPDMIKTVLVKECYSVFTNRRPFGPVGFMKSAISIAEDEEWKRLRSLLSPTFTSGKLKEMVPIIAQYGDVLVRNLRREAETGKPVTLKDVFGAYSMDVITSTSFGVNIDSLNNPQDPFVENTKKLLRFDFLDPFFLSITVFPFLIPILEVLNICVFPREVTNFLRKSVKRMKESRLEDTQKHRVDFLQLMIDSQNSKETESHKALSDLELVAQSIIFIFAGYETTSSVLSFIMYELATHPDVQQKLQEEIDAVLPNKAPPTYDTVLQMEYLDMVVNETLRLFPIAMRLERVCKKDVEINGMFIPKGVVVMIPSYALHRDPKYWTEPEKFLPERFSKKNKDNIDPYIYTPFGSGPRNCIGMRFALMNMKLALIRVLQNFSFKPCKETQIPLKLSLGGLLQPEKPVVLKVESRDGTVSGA
Summary of the method: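 Luminescent CYP3A4 activity readout: compounds plus enzyme-substrate mix 10 min at room temperature, reaction started with NADPH regenerating system for 1 h, stopped with detection reagent, read after 20 min. Ketoconazole served as control.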

[10] = biological target: Catechol O-methyltransferase (Homo sapiens) (UniProt P21964); test: Confirmatory Screen for Target Class Profiling of Small Molecule Inhibitors of Methyltransferases (AID 1745852); details: MTase-Glo luminescence, SAH detection, recombinant enzyme; measured here: COMT max response; stronger effect = lower value
Sequence of Catechol O-methyltransferase (Homo sapiens) (P21964 whole entry, looked up): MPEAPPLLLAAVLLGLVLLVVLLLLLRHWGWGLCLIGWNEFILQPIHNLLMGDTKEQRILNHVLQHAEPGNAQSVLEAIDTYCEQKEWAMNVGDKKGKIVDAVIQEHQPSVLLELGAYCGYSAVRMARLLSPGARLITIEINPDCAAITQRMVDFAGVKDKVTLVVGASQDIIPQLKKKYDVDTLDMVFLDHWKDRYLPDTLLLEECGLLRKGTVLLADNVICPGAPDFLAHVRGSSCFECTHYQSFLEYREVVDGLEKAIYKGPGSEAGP

Q: For NCCc1cc(O)c(O)cc1O, which Potency [1] is on record?
A: inactive

Q: What about the Potency [2] of the same compound?
A: inactive

Q: What about the Potency [3] of the same compound?
A: inactive

Q: What does the source list for CC(O)(CS(=O)(=O)c1ccc(F)cc1)C(=O)Nc1ccc(C#N)c(C(F)(F)F)c1 (centres undefined)?
A: outcome [4]: inactive; Potency [5]: inactive; activity change, negative = inhibition [6]: -21.9%; Potency (Papain (Carica papaya)): inactive

Q: Which results are given for CC[N+]1(C)CCCC(OC(=O)C(O)(c2ccccc2)c2ccccc2)C1 (centres undefined)?
A: Potency [1]: inactive; Potency [2]: 2.75 µM (active); Potency [3]: inactive; Potency [7]: inactive; Potency [8]: inactive

Q: Which Potency [1] does the source give for C#CCOC(C(=O)OCCN(C)C)(c1ccccc1)c1ccccc1 here?
A: inactive

Q: What about the Potency [2] of the same compound?
A: 1.55 µM (active)

Q: What about the Potency [3] of the same compound?
A: 0.776 µM (active)

Q: What about the Potency [7] of the same compound?
A: inactive

Q: What about the Potency [8] of the same compound?
A: inactive

Q: What does the source list for Cc1cccc(C)c1NC1=NCCCS1?
A: Potency [1]: inactive; Potency [2]: 15.5 µM (active); Potency [3]: inactive; Potency [5]: inactive; activity change, negative = inhibition [6]: -11.5%; Potency (Papain (Carica papaya)): inactive; Potency [7]: inactive; Potency [8]: inactive

Q: For Clc1ccc(CCC(Cn2ccnc2)Sc2c(Cl)cccc2Cl)cc1 (centres undefined), which outcome [4] is on record?
A: inactive

Q: What about the Potency [2] of the same compound?
A: 0.55 µM (active)

Q: And the Potency [3]?
A: 0.0123 µM (active)

Q: What about the Potency [7] of the same compound?
A: 18.8 µM (active) and 18.6 µM (active)

Q: And the Potency [8]?
A: 11.9 µM (active) and 20.9 µM (active)

Q: With CCCN1CCC[C@@H]2Cc3nc(N)ncc3C[C@H]21 as the compound, how does the Potency [1] read?
A: inactive

Q: And the Potency [2]?
A: 9.77 µM (active)

Q: And the Potency [3]?
A: inactive

Q: And the Potency (Papain (Carica papaya))?
A: inactive

Q: And the Potency [7]?
A: inactive

Q: And the Potency [8]?
A: inactive

Q: With Oc1ccccc1-c1ccccc1 as the compound, how does the Potency [1] read?
A: inactive

Q: And the Potency [2]?
A: inactive

Q: And the Potency [3]?
A: inactive

Q: And the Potency [5]?
A: inactive

Q: What about the Potency [6] of the same compound?
A: inactive

Q: What about the Potency [7] of the same compound?
A: inactive

Q: What about the Potency [8] of the same compound?
A: inactive

Q: Which outcome [4] does the source give for Cc1cc(SCc2sc(-c3ccc(C(F)(F)F)c(F)c3)nc2C)ccc1OCC(=O)O here?
A: inactive

Q: And the Potency [5]?
A: inactive

Q: What about the Potency [6] of the same compound?
A: inactive

Q: And the Potency [7]?
A: inactive

Q: What about the Potency [8] of the same compound?
A: inactive

Q: For COc1ccc(C(=O)c2c(C)n(CCN3CCOCC3)c3ccccc23)cc1, which Potency [1] is on record?
A: inactive

Q: And the Potency [2]?
A: 12.3 µM (active)

Q: And the Potency [3]?
A: 5.49 µM (active)

Q: And the Potency [6]?
A: 31.6 µM (active)

Q: And the Potency [7]?
A: 23.5 µM (active)

Q: What about the Potency [8] of the same compound?
A: 18.8 µM (active)

Q: For CC(C)NCC(O)c1ccccc1Cl (centres undefined), which Potency [1] is on record?
A: inactive

Q: What about the Potency [2] of the same compound?
A: 11 µM (active)

Q: And the Potency [3]?
A: inactive

Q: What about the Potency [5] of the same compound?
A: inactive

Q: And the Potency [7]?
A: inactive

Q: And the Potency [8]?
A: inactive

Q: With c1ccc2c(c1)OCC(C1=NCCN1)O2 (centres undefined) as the compound, how does the outcome [4] read?
A: inactive

Q: And the Potency [2]?
A: 19.5 µM (active)

Q: What about the Potency [3] of the same compound?
A: inactive

Q: And the Potency (Papain (Carica papaya))?
A: inactive

Q: What about the Potency [7] of the same compound?
A: 9.44 µM (active)

Q: What about the Potency [8] of the same compound?
A: 7.5 µM (active)

Q: For COc1ccc(Cc2nccc3cc(OC)c(OC)cc23)cc1OC, which Potency [1] is on record?
A: inactive

Q: What about the Potency [2] of the same compound?
A: 4.9 µM (active)

Q: And the Potency [3]?
A: 9.77 µM (active)

Q: And the Potency [5]?
A: 7.94 µM (active)

Q: And the Potency [7]?
A: 11.8 µM (active)

Q: And the Potency [8]?
A: 5.25 µM (active)

Q: For CCOC(=O)C1(c2ccccc2)CCN(CCC(C#N)(c2ccccc2)c2ccccc2)CC1, which Potency [1] is on record?
A: inactive

Q: And the Potency [2]?
A: 1.74 µM (active)

Q: And the Potency [3]?
A: 1.55 µM (active)

Q: And the Potency [7]?
A: 5.96 µM (active)

Q: And the Potency [8]?
A: 5.96 µM (active)

Q: Which results are given for Oc1ccc(Cl)cc1Cc1ccccc1?
A: outcome [4]: inactive; Potency [2]: 29.4 µM (active); Potency [3]: 9.31 µM (active) and 12.3 µM (active); Potency [5]: inactive; Potency [7]: 24.6 µM (active); Potency [8]: 34.7 µM (active)

Q: With CCOP(=S)(OCC)Oc1cc(C)nc(C(C)C)n1 as the compound, how does the Potency [1] read?
A: inactive

Q: And the Potency [2]?
A: inactive

Q: And the Potency [3]?
A: 1.95 µM (active)

Q: And the Potency [7]?
A: inactive

Q: And the Potency [8]?
A: inactive

Q: What does the source list for Cn1c(CCCC(=O)O)nc2cc(N(CCCl)CCCl)ccc21?
A: Potency [1]: inactive; Potency [2]: inactive; Potency [3]: inactive; Potency [5]: inactive; Potency (Papain (Carica papaya)): 25.1 µM (active)

Q: With C[C@@H]1O[C@@H](O[C@H]2C[C@@H](O)[C@]3(CO)[C@H]4[C@H](O)C[C@]5(C)[C@@H](C6=CC(=O)OC6)CC[C@]5(O)[C@@H]4CC[C@]3(O)C2)[C@H](O)[C@H](O)[C@H]1O as the compound, how does the outcome [4] read?
A: inactive

Q: And the Potency [2]?
A: inactive

Q: What about the Potency [3] of the same compound?
A: inactive

Q: What about the activity change, negative = inhibition [6] of the same compound?
A: -97.3% and -94.1%

Q: What about the Potency (Papain (Carica papaya)) of the same compound?
A: inactive

Q: And the Potency [7]?
A: 29.9 nM (active) and 50.2 nM (active) and 41.7 nM (active)

Q: And the Potency [8]?
A: 37.6 nM (active) and 100 nM (active) and 66.1 nM (active)

Q: With O=c1[nH]c2ccccc2n1CCCN1CCC(n2c(=O)[nH]c3cc(Cl)ccc32)CC1 as the compound, how does the outcome [4] read?
A: inactive

Q: And the Potency [5]?
A: inactive

Q: And the activity change, negative = inhibition [6]?
A: -22.6%

Q: What about the Potency (Papain (Carica papaya)) of the same compound?
A: inactive

Q: And the Potency [8]?
A: 20.9 µM (active)

Q: With CNCC(O)c1ccc(O)cc1 (centres undefined) as the compound, how does the Potency [1] read?
A: inactive

Q: What about the Potency [2] of the same compound?
A: inactive

Q: What about the Potency [3] of the same compound?
A: inactive

Q: And the Potency [5]?
A: inactive

Q: And the activity change, negative = inhibition [6]?
A: -17.4%

Q: And the Potency (Papain (Carica papaya))?
A: inactive

Q: And the Potency [7]?
A: inactive

Q: And the Potency [8]?
A: inactive

Q: For Cn1cc(C2=C(c3cn(C4CCN(Cc5ccccn5)CC4)c4ccccc34)C(=O)NC2=O)c2ccccc21, which outcome [4] is on record?
A: inactive

Q: What about the Potency [2] of the same compound?
A: inactive

Q: What about the Potency [3] of the same compound?
A: 3.09 µM (active)

Q: And the Potency [5]?
A: inactive

Q: What about the Potency [7] of the same compound?
A: inactive and 16.4 µM (active)

Q: And the Potency [8]?
A: inactive

Q: For CC(C)(N)Cc1ccc(Cl)cc1, which Potency [1] is on record?
A: inactive

Q: And the Potency [2]?
A: 6.17 µM (active)

Q: And the Potency [3]?
A: inactive

Q: And the Potency [7]?
A: inactive

Q: What about the Potency [8] of the same compound?
A: inactive

Q: For COc1ccccc1N1CCNCC1, which Potency [1] is on record?
A: inactive

Q: And the Potency [2]?
A: inactive

Q: And the outcome [9]?
A: inactive

Q: What about the Potency [3] of the same compound?
A: inactive

Q: And the Potency (Papain (Carica papaya))?
A: inactive

Q: Which Potency [1] does the source give for Cc1ccc2c(c1)C1CN(C)CCC1N2 (centres undefined) here?
A: inactive

Q: And the Potency [2]?
A: 4.25 µM (active)

Q: And the Potency [3]?
A: inactive

Q: What about the Potency [7] of the same compound?
A: inactive

Q: What about the Potency [8] of the same compound?
A: inactive

Q: Which results are given for CC(C)=CCOc1c2occc2cc2ccc(=O)oc12?
A: Potency [1]: inactive; Potency [2]: 0.871 µM (active); Potency [3]: 0.347 µM (active); Potency (Papain (Carica papaya)): inactive; activity [10]: -8.52%

— PubChem BioAssay (NCATS)
